Data published in PubChem BioAssay AID1159580 (chemical genetic matrix, 2015).
Where “and” joins values, the source holds several entries; their conditions need not be identical. Equal entries are not always repeated. In all, about 5,500 compounds went through this assay and about 2,000 (36%) were called active. Inconclusive results (about 18%) are left out. Rule as the data show it: active = normalized growth mostly below about 0.91 (no sharp cut-off); inconclusive = no clear call, values can overlap the other calls; inactive = mostly above about 0.92. The list shows a part of the results.

Experiment: chemical genetic growth profiling, strain panel (AID 1159580);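 also: tested at 20 µM; growth read once vehicle control cultures reached saturation at 30 °C; 1 = growth at the plate median or of vehicle wells; lower values mean less growth of the strain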
Conditions: S. cerevisiae deletion strains, growth OD
[1] = locus YAL013W, strain DEP1, hits give low values

Measured: normalized growth

CCCCCC1C(=O)CCC1CC(=O)O (stereo not drawn)
inactive: [1] 0.997 | locus YAL021C, strain ccr4, hits give low values 0.984 | locus YAL026C, strain drs2, hits give low values 0.994 | locus YAL030W, strain snc1, hits give low values 0.984 | locus YBL061C, strain skt5, hits give low values 0.988 | locus YBR009C, strain hhf1, hits give low values 1.01 | locus YBR021W, strain FUR4, hits give low values 0.991 | locus YBR023C, strain chs3, hits give low values 0.99 | locus YBR171W, strain sec66, hits give low values 1 | locus YBR229C, strain ROT2, hits give low values 1 | locus YBR231C, strain swc5, hits give low values 1 | locus YBR279W, strain paf1, hits give low values 0.98 | locus YCL011C, strain gbp2, hits give low values 0.995 | locus YCL016C, strain dcc1, hits give low values 0.98 | locus YCL029C, strain bik1, hits give low values 0.998 | locus YCL061C, strain MRC1, hits give low values 0.991 | locus YCL069W, strain vba3, hits give low values 0.995 | locus YCR088W, strain abp1, hits give low values 0.976 | locus YDL005C, strain med2, hits give low values 0.982 | locus YDL035C, strain GPR1, hits give low values 1.01 | locus YDL040C, strain nat1, hits give low values 0.995 | locus YDL074C, strain BRE1, hits give low values 1.01 | locus YDL101C, strain DUN1, hits give low values 1.01 | locus YDL134C, strain PPH21, hits give low values 1.06 | locus YDL185W, strain tfp1, hits give low values 0.974 | locus YDL192W, strain arf1, hits give low values 0.986 | locus YDR001C, strain nth1, hits give low values 0.986 | locus YDR069C, strain doa4, hits give low values 1.01 | locus YDR101C, strain arx1, hits give low values 0.99 | locus YDR137W, strain rgp1, hits give low values 0.998 | locus YDR150W, strain NUM1, hits give low values 1.02 | locus YDR159W, strain sac3, hits give low values 0.997 | locus YDR162C, strain NBP2, hits give low values 1.04 | locus YDR195W, strain ref2 0.999 | locus YDR297W, strain sur2, hits give low values 0.988 | locus YDR318W, strain mcm21, hits give low values 0.992 | locus YDR334W, strain swr1, hits give low values 0.981 | locus YDR335W, strain msn5, hits give low values 0.981 | locus YDR388W, hits give low values 0.994 | locus YDR392W, strain spt3, hits give low values 0.91 | locus YDR502C, strain sam2, hits give low values 1.01 | locus YEL003W, strain gim4, hits give low values 0.987 | locus YEL037C, strain rad23, hits give low values 0.972 | locus YEL061C, strain CIN8 (second series), hits give low values 0.984 | locus YEL061C, strain CIN8, hits give low values 1 | locus YER015W, strain faa2, hits give low values 0.983 | locus YER016W, strain bim1, hits give low values 0.984 | locus YER110C, hits give low values 0.982 | locus YER111C, strain swi4, hits give low values 0.975 | locus YER155C, strain BEM2 (second series), hits give low values 0.982 | locus YER155C, strain BEM2, hits give low values 0.989 | locus YER167W, strain BCK2, hits give low values 1.01 | locus YFR010W, strain ubp6, hits give low values 0.987 | locus YGL078C, strain dbp3, hits give low values 0.988 | locus YGL086W, strain mad1, hits give low values 0.994 | locus YGL167C, strain pmr1, hits give low values 0.986 | locus YGL173C, strain kem1, hits give low values 0.989 | locus YGL227W, strain vid30, hits give low values 0.998 | locus YGL240W, strain doc1, hits give low values 0.998 | locus YGL248W, strain PDE1, hits give low values 0.998 | locus YGL253W, strain hxk2, hits give low values 0.996 | locus YGR135W, strain pre9, hits give low values 0.994 | locus YGR252W, strain gcn5, hits give low values 0.993 | locus YHR013C, strain ard1, hits give low values 0.972 | locus YHR027C, strain rpn1, hits give low values 0.98 | locus YHR030C, strain SLT2, hits give low values 0.992 and 0.982 | locus YHR079C, strain IRE1 (second series), hits give low values 0.987 | locus YHR079C, strain IRE1, hits give low values 0.99 | locus YHR094C, strain hxt1, hits give low values 0.969 | locus YHR129C, strain ARP1, hits give low values 1 | locus YHR142W, strain chs7, hits give low values 0.973 | locus YHR200W, strain rpn10, hits give low values 0.988 | locus YIL066C, strain RNR3, hits give low values 1.03 | locus YIL073C, strain SPO22, hits give low values 1.04 | locus YIL125W, strain kgd1, hits give low values 0.985 | locus YIR030C, strain dcg1, hits give low values 0.986 | locus YJL092W, strain hpr5, hits give low values 0.983 | locus YJL095W, strain BCK1 (second series), hits give low values 0.993 | locus YJL095W, strain BCK1, hits give low values 1.05 and 0.989 | locus YJL115W, strain asf1, hits give low values 0.973 | locus YJL129C, strain trk1, hits give low values 0.961 | locus YJL134W, strain LCB3, hits give low values 0.991 | locus YJL154C, strain vps35, hits give low values 0.982 | locus YJL164C, strain tpk1, hits give low values 0.998 | locus YJL166W, strain qcr8, hits give low values 0.996 | locus YJL168C, strain set2, hits give low values 0.991 | locus YJL187C, strain SWE1 (second series), hits give low values 1.02 | locus YJL187C, strain SWE1, hits give low values 0.984 | locus YJR043C, strain POL32, hits give low values 1.03 | locus YJR066W, strain TOR1, hits give low values 0.967 | locus YKL009W, strain mrt4, hits give low values 0.972 | locus YKL068W, hits give low values 0.981 | locus YKL085W, strain MDH1 (second series), hits give low values 0.992 | locus YKL085W, strain MDH1, hits give low values 0.992 | locus YKL160W, strain elf1, hits give low values 0.978 | locus YKL190W, strain CNB1, hits give low values 1 | locus YKR001C, strain vps1, hits give low values 0.987 | locus YKR026C, strain gcn3, hits give low values 0.985 | locus YKR091W, strain srl3, hits give low values 0.98 | locus YLL001W, strain dnm1, hits give low values 0.961 | locus YLL026W, hits give low values 0.994 | locus YLL041C, strain sdh2, hits give low values 0.989 | locus YLR027C, strain aat2, hits give low values 0.984 | locus YLR039C, strain RIC1, hits give low values 1.06 | locus YLR058C, strain SHM2, hits give low values 1.01 | locus YLR102C, strain apc9, hits give low values 0.978 | locus YLR113W, strain HOG1, hits give low values 0.95 | locus YLR221C, strain rsa3, hits give low values 0.993 | locus YLR258W, strain gsy2, hits give low values 0.986 | locus YLR262C, strain YPT6 (second series), hits give low values 0.99 | locus YLR262C, strain YPT6, hits give low values 1.07 | locus YLR268W, strain sec22, hits give low values 1 | locus YLR320W, strain mms22, hits give low values 0.967 | locus YLR330W, strain CHS5, hits give low values 0.993 | locus YLR342W, strain FKS1 (second series), hits give low values 1.02 | locus YLR342W, strain FKS1, hits give low values 0.982 | locus YLR357W, strain rsc2, hits give low values 0.994 | locus YLR370C, strain arc18, hits give low values 0.983 | locus YLR371W, strain rom2, hits give low values 0.987 | locus YLR384C, strain iki3, hits give low values 0.978 | locus YLR418C, strain cdc73, hits give low values 0.989 | locus YML016C, strain PPZ1, hits give low values 0.995 | locus YML032C, strain rad52, hits give low values 0.987 | locus YML120C, strain ndi1, hits give low values 0.99 | locus YML124C, strain tub3, hits give low values 0.985 | locus YMR058W, strain fet3, hits give low values 0.983 | locus YMR078C, strain ctf18, hits give low values 1.01 | locus YMR125W, strain sto1, hits give low values 0.965 | locus YMR129W, hits give low values 0.989 | locus YMR205C, strain PFK2, hits give low values 0.969 | locus YMR223W, strain ubp8, hits give low values 0.994 | locus YMR231W, strain pep5, hits give low values 0.983 | locus YMR307W, strain GAS1, hits give low values 1.06 | locus YNL067W, strain RPL9B, hits give low values 1.04 | locus YNL071W, strain lat1, hits give low values 0.99 | locus YNL128W, strain TEP1, hits give low values 1 | locus YNL183C, strain NPR1, hits give low values 0.931 | locus YNL209W, strain ssb2, hits give low values 0.995 | locus YNL233W, strain BNI4, hits give low values 1.03 | locus YNL248C, strain rpa49, hits give low values 0.99 | locus YNL250W, strain rad50, hits give low values 0.976 | locus YNL271C, strain bni1, hits give low values 0.969 | locus YNL298W, strain CLA4, hits give low values 0.968 | locus YNL307C, strain MCK1, hits give low values 0.989 | locus YNL322C, strain KRE1 (second series), hits give low values 0.972 | locus YNR049C, strain mso1, hits give low values 0.984 | locus YNR052C, strain pop2, hits give low values 0.975 | locus YOL006C, strain TOP1, hits give low values 1.02 | locus YOL012C, strain htz1 1.21 | locus YOL147C, strain pex11, hits give low values 0.986 | locus YOR001W, strain rrp6, hits give low values 0.997 | locus YOR061W, strain CKA2, hits give low values 0.996 | locus YOR069W, strain VPS5, hits give low values 0.993 | locus YOR070C, strain gyp1, hits give low values 0.99 | locus YOR080W, strain dia2, hits give low values 0.987 | locus YOR083W, strain WHI5, hits give low values 0.959 | locus YOR106W, strain vam3, hits give low values 0.987 | locus YOR136W, strain idh2, hits give low values 0.982 | locus YOR144C, strain elg1, hits give low values 0.994 | locus YOR184W, strain ser1, hits give low values 1.02 | locus YOR231W, strain MKK1, hits give low values 1.01 | locus YOR265W, strain rbl2, hits give low values 0.989 | locus YOR270C, strain vph1, hits give low values 0.961 | locus YOR290C, strain snf2, hits give low values 0.916 | locus YOR316C, strain cot1, hits give low values 0.981 | locus YPL051W, strain arl3, hits give low values 0.982 | locus YPL055C, strain LGE1, hits give low values 1.06 | locus YPL078C, strain atp4, hits give low values 0.979 | locus YPL106C, strain sse1, hits give low values 0.99 | locus YPL240C, strain hsp82, hits give low values 0.985 | locus YPL256C, strain CLN2, hits give low values 0.964 | locus YPR119W, strain clb2, hits give low values 0.988 | locus YPR141C, strain kar3, hits give low values 0.981 | locus YPR163C, strain tif3, hits give low values 0.978 | locus YPR167C, strain met16, hits give low values 0.997 | strain wtn01, hits give low values 1.01

CCn1cnc2c(Nc3cccc(Cl)c3)nc(N[C@@H]3CCCC[C@@H]3N)nc21
inactive: [1] 0.985 | locus YAL040C, strain CLN3, hits give low values 1.02 | locus YCL061C, strain MRC1 (second series), hits give low values 0.998 | locus YDR363W, strain ESC2, hits give low values 0.993 | locus YER002W, strain NOP16, hits give low values 1.03 | locus YGR078C, strain PAC10, hits give low values 1.01 | locus YGR229C, strain SMI1, hits give low values 0.993 | locus YMR263W, strain SAP30, hits give low values 1 | locus YNL175C, strain NOP13, hits give low values 1.08 | locus YNL224C, strain SQS1, hits give low values 1.04 | locus YOR083W, strain WHI5 (second series), hits give low values 0.991 | locus YPL241C, strain CIN2, hits give low values 1.01
